Source: PubChem BioAssay (several laboratories)
In the library only some 3.9% were active in any assay of this set; here they are far more common.
Anthrax LF prot = anthrax lethal factor protease inhibition; multiplex microsphere protease cleavage assay, LF; inhibition, % at 10 µM; 0.12% of 360,000 active; further: plate controls were buffer without enzyme for full effect and enzyme alone for no effect
SARS 3CLpro inh = SARS-CoV 3CLpro protease inhibition | inhibition, % at 6 µM | 0.14% of 290,000 active | recombinant SARS-CoV 3CLpro, quenched FRET peptide cleavage | P0C6X7; in the data active means inhibition above about 12%
BoNT F protease = inhibitors of Botulinum neurotoxin F light chain protease | inhibition, % at 10 µM | 0.22% of 360,000 active | AID 588497 | Multiplex microsphere protease cleavage assay, flow cytometry; in the data active means inhibition above about 35%, passing the limit was not always enough; inconclusive means no clear call, values can overlap the other calls; further: plate controls were buffer without enzyme for full effect and enzyme alone for no effect
BoNT A protease = blocks Botulinum neurotoxin A light chain protease; 0.17% of 360,000 active; inhibition, % at 10 µM; AID 588499; multiplex microsphere protease substrate cleavage, flow cytometry; further: plate controls were buffer without enzyme for full effect and enzyme alone for no effect
Bead autofluor = compound fluorescence in toxin protease inhibitor counterscreen | compound autofluorescence counterscreen, microsphere flow cytometry; active compounds read high | fluorescence intensity (no concentration beside the values) | 3.1% of 360,000 active; in the data active means fluorescence intensity above about 16000; inconclusive means no clear call, values can overlap the other calls
VHR inh abs = DUSP3 (human) phosphatase inhibition; 0.52% of 290,000 active; recombinant VHR phosphatase, pNPP absorbance; P51452; inhibition, % at 13.3 µM; AID 1654; in the data active means inhibition above about 50%
Target sequence (P51452 whole entry, looked up): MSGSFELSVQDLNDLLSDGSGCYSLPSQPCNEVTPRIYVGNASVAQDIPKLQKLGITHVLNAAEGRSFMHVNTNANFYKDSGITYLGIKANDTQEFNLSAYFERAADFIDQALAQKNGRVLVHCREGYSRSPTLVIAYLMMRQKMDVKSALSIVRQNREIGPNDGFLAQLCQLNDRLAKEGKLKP
Numbers without * were called inactive; ? = inconclusive; . = no result shown. Unless noted, no stated cut-off is given here; in the data, active means inhibition above about 30%; inconclusive means no clear call, values can overlap the other calls; inactive means below that.

SMILES	Anthrax LF prot	SARS 3CLpro inh	BoNT F protease	BoNT A protease	Bead autofluor	VHR inh abs
CCOC(=O)c1cnc(-n2cc(C)cn2)nc1Nc1ccccc1OCC	-1	-1	-3	-2	23982*	19
O=C(CCn1c(=O)sc2ccccc21)NCCC1=CCCCC1	-2	.	-4	-1	8020	22
CCc1ccc2[nH]c(=O)c(CN(CCN3CCCC3)C(=O)NC3CCCCC3)cc2c1	1	0	1	0	8319	16
CC(NC(=O)/C(C#N)=C1\N=C(NC(=O)c2cccs2)c2ccccc21)c1ccccc1 (stereo not given)	15	2	9	30*	6060	-4
O=C(NCc1cccnc1)c1cc(C2CCCCN2C(=O)CCCc2ccccc2)on1 (stereo not given)	-6	.	4	0	3601	.
O=C(c1cccc(C(F)(F)F)c1)N(c1ccccn1)C1CCCCC1	-2	3	4	0	4590	22
O=C(NCC1CCOCC1)c1cc(COc2cccc(C(F)(F)F)c2)on1	2	8	5	0	4282	-37
Cc1nn(Cc2c(F)c(F)c(F)c(F)c2F)c(C)c1NC(=O)c1c([N+](=O)[O-])c(C)nn1C	-3	1	-13	-1	8510	39
O=C(NCc1ccco1)c1ccccc1-c1ccccc1	-4	1	3	1	22200*	6
Cc1ccc2cc(C(c3nnnn3C3CCCC3)N3CCN(c4ccc(F)cc4)CC3)c(=O)[nH]c2c1 (stereo not given)	-3	6	0	0	22513*	-5
CCC1CCCCN1Cc1ccc(CNS(=O)(=O)c2ccc3c(c2)oc(=O)n3C)o1 (stereo not given)	-2	-4	-10	-6	22053*	2
CCCc1cc(C(N)=O)c(NC(=O)C2CCCO2)s1 (stereo not given)	0	3	-2	2	10021	5
CCCC(=O)Nc1ccc(C#Cc2ccccc2)cc1	-8	2	5	4	18787*	13
CCOc1ccc(CCNC(=O)COC(=O)c2cc([N+](=O)[O-])ccc2N2CCOCC2)cc1OCC	2	5	-11	2	5371	20
Cc1ccc(SCc2[nH]nc3c2C(c2ccco2)C(C#N)=C(N)O3)cc1 (stereo not given)	1	-3	-9	0	7792	1
CC1(C)CC(=O)c2cc(OCC(=O)O)ccc2O1	-7	-1	-4	-2	24044*	-14
CCC(=O)N(CC)C1=C(O)c2ccccc2C(=O)C1=O	1	-1	-2	0	20676*	16
COc1ccc(/C=N/n2c(C)nc3sc(C)c(C)c3c2=O)cc1	?	1	38*	8	3518	-1
Cn1c(CCCNC(=O)c2ccco2)nc2ccccc21	1	.	1	0	3811	.
Cn1c(SCC(=O)N2CCCC2)nc2ccccc2c1=O	1	0	9	1	10661	12
COCCN(C(=O)COC(=O)c1cc2ccccc2cc1OC)c1c(N)n(Cc2ccccc2)c(=O)[nH]c1=O	3	.	-6	?	?	.
COc1ccc(N(CC(=O)Nc2ccc(F)c(Cl)c2)S(=O)(=O)c2c(C)noc2C)cc1	-4	3	0	0	16336*	-5
Cc1ccc(S(=O)(=O)Nc2ccccc2C(=O)N2CCCCC2C)c(C)c1NS(C)(=O)=O (stereo not given)	10	-5	19	2	3955	16
O=C(Oc1ccccc1C(=O)N1CCOCC1)c1ccc(F)cc1	-8	1	?	-9	3521	9
O=C(CNCc1ccccn1)N1CCc2ccccc2C1	-3	2	9	-3	4152	7
SMILES	Anthrax LF prot	SARS 3CLpro inh	BoNT F protease	BoNT A protease	Bead autofluor	VHR inh abs
O=C(NC(=S)Nc1cc(Cl)ccc1N1CCOCC1)c1ccc(-c2cccc(Cl)c2)o1	0	0	0	-1	16940*	18
CCOc1ccsc1C(=O)O	7	1	0	1	6091	26
Clc1ccc(Nc2ncn[nH]2)cc1	1	1	-2	0	23107*	33
Cn1c(CSc2nc3ccccc3s2)nc2ccccc21	-3	1	-5	-3	22150*	-8
Cc1cc2c(c(=O)n1Cc1ccc3c(c1)OCO3)C(c1cccnc1)C(C#N)=C(N)O2 (stereo not given)	-3	-4	-3	-1	20731*	-4
COC(=O)c1cccc(C(=O)N2CCCC(CCC(=O)N(C)CCc3ccccn3)C2)c1 (stereo not given)	-1	1	6	0	5084	30
CC(C)C(O)(C#CCN1CCCCCC1)c1ccccc1 (stereo not given)	-2	0	-2	0	4847	20
O=C(c1cnn2c(C(F)F)cc(-c3ccccc3)nc12)N1CCOCC1	-2	2	4	3	21284*	-1
CCOC(=O)CN(Cc1ccccc1)S(=O)(=O)c1ccc(NC(C)=O)cc1	0	-2	-4	-4	21423*	10
O=c1nc(/C=C/c2cc([N+](=O)[O-])ccc2Cl)cc(C(F)(F)F)[nH]1	0	-1	3	3	22027*	10
Cn1c(=O)c2c(nc3n2CC(CO)O3)n(C)c1=O (stereo not given)	-10	-3	?	5	3752	59*
N#C/C(=C\c1ccco1)Sc1nc2ccccc2s1	-2	-3	-1	0	23761*	0
O=C(Nc1ccccc1-c1nc2ccccc2[nH]1)c1ccc(S(=O)(=O)N2CCCCC2)cc1	2	-1	0	1	15899	50*
CCOC(=O)C1=C[C@@H](C)N(S(=O)(=O)c2ccc(C)cc2)[C@H]1c1ccccc1	-1	.	-1	0	5406	.
O=C(CSc1nccc(=O)[nH]1)Nc1ccccc1Sc1ccccc1	3	-3	-5	-2	5044	22
COc1ccc(OC)c(C2C3=C(COC3=O)Nc3cc4c(cc32)OCO4)c1 (stereo not given)	-9	0	7	6	19754*	14
Cc1cccc2cc(CN(Cc3cccs3)Cc3nnnn3Cc3ccccc3)c(=O)[nH]c12	-3	0	7	-1	10131	33
COc1ccc(-c2cncc3nccn23)cc1OC	-8	.	-3	-1	4079	.
Nc1ccc(C(=O)c2ccc3c(c2)OCCO3)cc1N	0	-1	-6	0	21110*	.
CCOC(=O)c1c(NC(NC(=O)C(C)C)C(Cl)(Cl)Cl)sc2c1CCC2 (stereo not given)	-4	0	47*	4	2881	2
COc1ccc2cc(CN(Cc3cccs3)Cc3nnnn3Cc3ccccc3)c(=O)[nH]c2c1	-2	1	-3	-1	24337*	39
Cc1nn(CCC(=O)NNC(=S)Nc2cccc(Cl)c2)c(C)c1[N+](=O)[O-]	3	0	-5	-2	20563*	9
CCOC(=O)C1CCCN(C(=O)c2cc(Cl)ccc2Cl)C1 (stereo not given)	-3	0	11	1	8952	29
COC(=O)c1ccc(Oc2nc(C(N)=O)cc(-c3ccccc3)n2)cc1	5	1	-8	0	6089	-13
COc1ccc(CCNC(=O)CCS(=O)(=O)c2ccc3nc(C)sc3c2)cc1OC	-9	-2	1	-1	6200	-14
Cc1ccc(C(=O)NC(=S)/C=C2\N(C)c3ccccc3C2(C)C)cc1	19	6	-7	42*	3476	26
